SKN-1 block – suppressors of acrylamide-induced Pgst-4::GFP reporter in worms, primary screen, SKN-1 inhibitor project, whole organism, uHTS, GFP/RFP fluorescence ratio, strain VP596 | 360,000 compounds, 0.49% hits | AID 624304, 2012 | C. elegans VP596 Pgst-4::GFP/RFP ratio, 24 h | inhibition, % at 21.8 µM;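 active = interference check ratio from 0.5 to 1.5 plus GFP to RFP signal ratio inhibition reaching or exceeding a fixed threshold, cut at about 30% in these data, passing the limit was not always enough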
esBAF inh – Bmi1 luciferase reporter increase in mESCs, primary screen, esBAF inhibitor project, mouse ES cells, Bmi1 luciferase knock-in, single point | 24 h; 100% = twice the neutral-well signal | AID 602393, 2012 | reporter increase, % at 12.5 µM | 350,000 compounds, 2% hits; in the data active = activation above about 40%;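 also: 0% = median of the plate's neutral control wells and 100% = double that signal; a rise in the Bmi1 reporter signal indicates esBAF inhibition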
Vif imaging – HIV Vif self-association inhibitors, primary screen, imaging, HEK293T, single point | 340,000 compounds, 0.35% hits | HEK293T cells, Vif self-association by quenched fluorescence, 24 h | inhibition, % at 7.49 µM; in the data active = inhibition above about 50%, passing the limit was not always enough
SMARCA2 activ – SMARCA2 (BRM) function activators, primary screen, cell-based, luminescence, high throughput; MG213 cells, MMTV-luciferase reporter, dexamethasone, overnight; activation, % at 9.1 µM; 370,000 compounds, 1% hits; AID 652017, 2013; in the data active = activation above about 7.8%;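 also: 0% = vehicle wells and 100% = reference activator wells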
NadD inh – inhibitors of S. aureus NadD, primary screen, biochemical, colorimetric, uHTS. Nicotinate-nucleotide adenylyltransferase NadD (Staphylococcus aureus N315). purified NadD enzyme, colorimetric absorbance read-out. inhibition, % at 20 µM. 360,000 compounds, 0.78% hits. AID 602399, 2012; in the data active = inhibition above about 26%
NR3A LBD binder – binders of NR3A ligand-binding domain, primary screen, biophysical, differential scanning fluorimetry, uHTS. Glutamate receptor ionotropic, NMDA 3A (GRIN3A) ligand-binding domain. NR3A LBD differential scanning fluorimetry, Tm shift; 0% = protein alone, 100% = glycine-bound protein. Tm shift relative to glycine control, % at 25 µM. 340,000 compounds, 2.5% hits. AID 1259313, 2017;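 active = melting temperature shift of at least 10% of the positive control shift, at one fixed dose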
The depositor's hits bear a star; · = not tested or not shown. Hits are enriched below; roughly 5.2% of the tested compounds scored in any of these assays.

SMILES	SKN-1 block	esBAF inh	Vif imaging	SMARCA2 activ	NadD inh	NR3A LBD binder
O=S(=O)(Nc1ccc(-n2cccc2)cc1)c1ccc(Cl)cc1Cl	8	-7	·	0	-1	14*
O=S(=O)(N[C@H]1CC[C@@H](CCn2cc(-c3cccc(F)c3)nn2)O[C@@H]1CO)c1ccc(F)cc1	·	-2	·	·	·	·
Cc1noc(C)c1S(=O)(=O)Nc1ccc2c(c1)C(=O)N([C@@H](C)CO)C[C@H](C)[C@H](CN(C)C(=O)CCCN(C)C)OCCCC[C@H](C)O2	·	-3	·	·	·	·
CS(=O)(=O)N(Cc1ccc(Cl)cc1)c1ccc(C(=O)N/N=C/c2cc3ccccc3nc2Cl)cc1	0	-7	-18	-1	30	10*
COCC(=O)N1C[C@H](C)[C@@H](OC)CN(C)C(=O)c2cc(NC(=O)c3cnccn3)ccc2OC[C@@H]1C	·	-2	·	·	·	·
C[C@@H]1CN([C@@H](C)CO)C(=O)c2cc(NC(=O)NC3CCCCC3)ccc2O[C@H]1CN(C)C(=O)Nc1cccc2ccccc12	·	2	·	·	·	·
Cc1ccccc1NC(=O)C(=O)Nc1ccccc1C	4	45*	-3	3	-9	1
COC(=O)c1ccc(NC(=O)Nc2ccc(OC)c(OC)c2)cc1	-14	·	·	1	0	21*
O=C(Nc1ccc(Oc2ccccc2)cc1)C1CC1	-6	·	0	-1	-11	1
CCNC(=O)C[C@@H]1CC[C@@H]2[C@@H](COc3ccc(NC(=O)Nc4c(C)noc4C)cc3C(=O)N2C)O1	·	-2	·	·	·	·
O=C(Nc1cccc(Cl)c1)NC1CC2CCC1C2 (stereo unspecified)	17	50*	-3	1	-1	-7
C[C@H]1CN([C@@H](C)CO)S(=O)(=O)c2ccc(-c3ccc(C(=O)N(C)C)cc3)cc2O[C@H]1CN(C)Cc1ccccc1C(=O)O	·	-7	·	·	·	·
COc1ccc2c(=O)c(-c3ccccc3)coc2c1	22	0	-3	4	2	-3
O=C(O)CN1C(=O)/C(=C\c2cc(Br)ccc2OCc2ccc(Cl)cc2)SC1=S	16	28	2	-2	6	4
NC(=O)C1CCN(C(=O)CCSc2ccc(Cl)cc2)CC1	0	13	0	4	-1	0
C[C@@H]1CN([C@@H](C)CO)C(=O)c2cc(NC(=O)CCN3CCOCC3)ccc2O[C@@H]1CN(C)Cc1ccncc1	·	2	·	·	·	·
O=C(C[C@@H]1CC[C@@H]2[C@H](COC[C@H](O)CN2S(=O)(=O)c2ccc(F)cc2)O1)NCc1ccncn1	·	-2	·	·	·	·
CCc1cccc2sc(NC(=O)C3CC3)nc12	3	20	12	-4	-3	12*
Cc1cccc(-n2cnc3cc(C(=O)N4CCCCC4)ccc32)c1	5	44*	-7	-1	5	-1
COc1cc(C(=O)NCC(=O)N/N=C/c2ccc(-c3ccc([N+](=O)[O-])cc3)o2)cc(OC)c1OC	15	0	-1	-3	-2	14*
COc1ccc2c(c1)CCc1c(C(=O)NC3CCCCC3)noc1-2	6	-5	-1	5	-7	-5
CCOC(=O)c1sc(Nc2ccccc2Cl)nc1C	32	65*	-10	3	-2	3
CN1CCSc2ccc(C(=O)Nc3ccc(Cl)cc3)cc21	1	·	-14	7	-6	-4
CN1C(=S)N(c2cccnc2)C(=O)/C1=C\c1ccc(N(C)C)cc1	31	3	10	-6	-1	-1
S=C(NC1CC1)N1CCc2ccccc2C1	7	-9	94*	-4	5	-1
SMILES	SKN-1 block	esBAF inh	Vif imaging	SMARCA2 activ	NadD inh	NR3A LBD binder
CCOC(=O)c1ccc(-c2ccc3c(c2)CCC3)nc1C	34	38	-7	7.9*	4	0
CO[C@H]1CN(C)C(=O)c2cc(NS(=O)(=O)c3cn(C)cn3)ccc2OC[C@H](C)N(CC2CC2)C[C@H]1C	·	-7	·	·	·	·
Cc1ccc(S(=O)(=O)Nc2ccc3c(c2)C(=O)N([C@H](C)CO)C[C@@H](C)[C@H](CN(C)Cc2ccc(-c4ccccc4)cc2)O3)cc1	·	3	·	·	·	·
Cc1ccc2[nH]c(C)c(/C=N/Nc3nc4ccccc4s3)c2c1	13	6	4	-2	20	24*
COCc1ccc(C(=O)N2CCCC(N(C)CCc3ccc(OC)c(OC)c3)C2)s1 (stereo unspecified)	12	-6	1	-1	-3	14*
Cc1ccc(S(=O)(=O)N2C[C@@H](O)COC[C@H]3O[C@H](CC(=O)N[C@@H]4CCN(Cc5ccccc5)C4)CC[C@@H]32)cc1	·	7	·	·	·	·
C[C@@H]1CN([C@H](C)CO)C(=O)c2cc(NS(=O)(=O)c3cccs3)ccc2O[C@@H](C)CCCCO[C@@H]1CN(C)CC1CC1	·	2	·	·	·	·
CC(/C=C/c1ccccc1)=N\NC(N)=S	1	50*	-3	2	6	-2
CC(=C/c1ccco1)/C=N/N1CCN(c2ccccc2)CC1	36*	49*	-5	4	12	1
COc1cccc(CNc2nc3cc(-c4ccc(F)cc4)sc3c(=O)n2C)c1OC	5	8	-34	-7	6	·
CCCNC(=O)C[C@H]1CC[C@H]2[C@@H](COc3ccc(NC(=O)c4ccc5c(c4)OCO5)cc3C(=O)N2C)O1	·	-1	·	·	·	·
Cc1ccsc1C(=O)OCC(=O)c1ccc[nH]1	-8	48*	13	2	-2	-1
Cc1ccc(NC(=S)Nc2cc(-c3ccccc3)[nH]n2)cc1Cl	9	5	-3	-4	13	24*
CC(=O)Nc1ccc(S(=O)(=O)NC2(C(F)(F)F)NC(=O)N(c3ccc(C)cc3)C2=O)cc1 (stereo unspecified)	-13	-6	0	-1	-7	10*
COc1cccc(-c2cc3nc(NCc4ccc5occc5c4)n(C)c(=O)c3s2)c1	19	61*	-18	-1	14	·
COCCNC(=O)c1cc(-c2ccc(-c3ccccc3)cc2)nc2ccccc12	-3	47*	-11	4	1	-11
N#C/C(=C\c1ccc(Cl)cc1Cl)c1n[nH]c(Cn2cncn2)n1	44*	-15	4	1	6	-2
Cc1cccc(Nc2nc(N)nc(CSc3nccn3C)n2)c1	12	53*	1	7	3	-1
C[C@H](CO)N1C[C@H](C)[C@H](CN(C)S(=O)(=O)c2ccc(Cl)cc2)Oc2ccc(NS(=O)(=O)c3ccc(F)cc3)cc2C1=O	·	-1	·	·	·	·
